Measured values published in PubChem BioAssay AID493169 (National Center for Advancing Translational Sciences (NCATS), 2011).
Inconclusive results are not listed. Activity calls are given as the source filed them. Calls follow the shape of the dose curve; as a rule, active = well fitted inhibition curve with a large enough effect; inconclusive = small, poorly fitted or top-dose-only effect; inactive = flat fitted curve, though single readings scatter.

Experiment: CHOP2 Reporter Counterscreen Assay for Inhibitors of Ubiquitin-specific Protease USP2a;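 also: activated enterokinase alone at 50 pM in a cell-free format rather than USP2a or CHOP2; nearly all actives have a fitted effect of over 55% in size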
Conditions: purified enterokinase, fluorogenic substrate, 485/531 nm; series mostly up to 38.3 µM; activity change, negative = inhibition: at the top concentration
Outline: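 Cell-free counterscreen with pre-activated enterokinase alone (50 pM final) in 20mM Tris-HCl pH 8.0, 2mM CaCl2, 2mM beta-mercaptoethanol, 0.05% CHAPS; compound preincubation 30 min RT, reporter substrate 25nM final, fluorescence read after 10 min (Ex 485/Em 531).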
% is scaled to controls: 0 for no effect and ±100 for the full control effect; potency is read from the fitted curve at half-maximal effect.

Row | SMILES | activity change, negative = inhibition | Potency
1 | O=C(COc1ccccc1)Nc1nnc(-c2ccc(Cl)s2)o1 | -23.3% (inactive) | –
2 | O=C(COC(=O)c1cc(-c2ccc(Cl)s2)nc2ccccc12)NCc1ccco1 | – | 10 µM (active)
3 | COC(=O)c1c(NC(=O)c2cccnc2)sc(C)c1C | 3% (inactive) | –
4 | CN(C)CCCN1C(=O)C(=O)/C(=C(/O)c2ccncc2)C1c1cccnc1 (stereo not drawn) | 0.275% (inactive) | –
5 | O=S(=O)(NC1CCSc2ccccc21)c1ccccc1 (stereo not drawn) | -0.783% (inactive) | –
6 | CCCCCCCCCCOC(=O)Cn1c(COc2ccc(OC)cc2)[n+](C)c2ccccc21 | – | 10 µM (active)
7 | CCOC(=O)c1sc(NC(=O)Nc2ccccc2)cc1C | 4.87% (inactive) | –
8 | COc1ccc(C(=O)CSc2nnc(-c3ccco3)c(-c3ccco3)n2)cc1 | – | 6.31 µM (active)
9 | O=C1CCCC2=C1C(c1ccco1)Nc1ccc3ccccc3c12 (stereo not drawn) | – | 7.94 µM (active)
10 | COc1cccc(NC(=O)Cc2ccccc2)c1 | 8.41% (inactive) | –
11 | CC(C)C(C(=O)O)N1C(=O)/C(=C/C=C/c2ccco2)SC1=S (stereo not drawn) | – | 2 µM (active)
12 | O=C(c1ccccc1)N1CCN(C(=O)N2CCCCC2)CC1 | 2.79% (inactive) | –
13 | CCn1c(CN2CCOCC2)nnc1SCC(=O)Nc1ccc(C(C)=O)cc1 | -3.75% (inactive) | –
14 | N#Cc1cccc(C(=O)N(CCc2ccccc2)Cc2cccs2)c1 | 1.74% (inactive) | –
15 | Cc1ccc(NC(=O)CN2C(=O)N/C(=C/c3ccco3)C2=O)cc1 | – | 5.01 µM (active)
16 | CCOC(=O)C1CCN(CC(O)COc2ccc(C(C)(C)C)cc2)CC1 (stereo not drawn) | 1.27% (inactive) | –
17 | Cc1ccc(C(=O)NCCNS(=O)(=O)c2ccccc2)cc1 | 2.62% (inactive) | –
18 | O=C(Nc1nc(-c2ccco2)c(-c2ccco2)s1)c1ccc(F)cc1F | – | 10 µM (active)
19 | CCC1=[N+](CC(=O)c2ccc(Br)cc2)CCn2c(C)ccc21 | -22% (inactive) | –
20 | CCCCCCCCCC[N+](C)(C)CC/C=C1/c2ccccc2Sc2ccc(Cl)cc21 | – | 7.94 µM (active)
21 | O=C(N/N=C/c1ccc(-c2ccc(Cl)c(C(=O)O)c2)o1)c1cc2c(ccc3ccccc32)o1 | – | 11.2 µM (active)
22 | CSc1ncccc1C(=O)OCC(=O)N1CCOCC1 | 14.9% (inactive) | –
23 | Cc1ccc(C2=[N+]([O-])C(C)N(O)C2(C)C)o1 (stereo not drawn) | -0.491% (inactive) | –
